Our source for the inhibition values is PubChem BioAssay.

For orientation: inhibition means the drop in the measured response relative to a control, in per cent.

A number with no mark means an inactive call. No rule for the calls is given here.

The target of the test is Pantothenate synthetase (Mycobacterium tuberculosis (strain ATCC 25618 / H37Rv)) (UniProt P9WIL5). The test can be described thus: Recombinant Mtb pantothenate synthetase (PanC) inhibitors, coupled enzyme, confirmatory (AID 375).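 Also: 0% = full reaction with vehicle and 100% = no enzyme background.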 Conditions: coupled enzyme assay; at 10 µM, active compounds read high.
Pantothenate synthetase (Mycobacterium tuberculosis (strain ATCC 25618 / H37Rv)), sequence (P9WIL5 whole entry, looked up): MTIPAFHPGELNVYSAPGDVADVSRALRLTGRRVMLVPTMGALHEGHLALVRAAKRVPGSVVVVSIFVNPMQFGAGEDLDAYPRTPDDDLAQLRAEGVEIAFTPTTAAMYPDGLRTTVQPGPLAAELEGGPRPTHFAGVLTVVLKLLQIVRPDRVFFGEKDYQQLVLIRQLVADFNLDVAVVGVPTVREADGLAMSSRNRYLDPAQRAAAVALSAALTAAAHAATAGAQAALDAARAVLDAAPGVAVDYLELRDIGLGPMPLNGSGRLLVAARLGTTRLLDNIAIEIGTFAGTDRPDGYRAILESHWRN
On to `CN1C(=O)CCC1(O)c1ccccc1` (stereo not drawn), for which the inhibition is 0%.
With `O=C(c1ccc(Br)o1)N(c1ccc(Br)cc1)C1C=CS(=O)(=O)C1` (stereo not drawn) the figure was 0%; with `CCCN1C2CCCC1CC(NC(=O)c1ccccc1F)C2` (stereo not drawn), 2%.
With `CC(=O)NS(=O)(=O)c1ccc(NC(=O)c2ccccc2F)cc1` the figure was 0%; with `O=C(Nc1cccnc1)Nc1ccc(F)c(Cl)c1`, 0%; with `O=C(OC1CCOC1=O)c1ccc2ccccc2n1` (stereo not drawn), 4%.
Turning to `COCCn1nnnc1SCC(=O)N1CCCCC1`, the inhibition was 0%.
With `COC(=O)c1ccc(CN(c2ccccc2OC)S(=O)(=O)c2cccs2)o1`, the inhibition is 2%.
Take `c1cc(-c2nc3ccccc3o2)nc(-c2nc3ccccc3o2)c1`: the inhibition is 0%.
Take `Cc1ccnc(NS(=O)(=O)c2ccc(N=CC3=C(O)CC(C)(C)CC3=O)cc2)n1`: the inhibition is 11%.
With `COc1cccc(C2C(C#N)=C(N)OC3=C2C(=O)CCC3)c1OC(=O)c1ccco1` (stereo not drawn) the figure was 13%.
For the compound `N=c1nc(N2CCCCC2)cc(N)n1O`, the inhibition was 0%.
With `CC(C)CN(C(=O)c1ccc(=O)n(C)n1)c1nc2ccccc2s1` the figure was 0%; with `C/C=C(\C)c1nnc(NC(=O)OCC)s1`, 0%; with `CCCCNC(=O)OC(C)CNC(=O)Oc1cccc(C)c1` (stereo not drawn), 0%.
As for `CC(=O)CCc1ccc(OCCCCn2cncn2)cc1`, the figure is 0%; as for `CC(=O)c1cn(CC(=O)NCc2ccc3c(c2)OCO3)c2ccccc12`, 0%.
As to `CCOc1ccccc1-n1c(SCC(=O)NCc2ccco2)nnc1-c1ccncc1`, the inhibition was 1%.
